D1 potentiator – Potentiators of Human D1 Dopamine Receptor: qHTS; D(1A) dopamine receptor (Homo sapiens), P21728; HEK293 TREx D1 cells, calcium flux, dopamine EC20 potentiation; potentiation, % at 10 µM; 360,000 compounds, 0.036% hits; AID 504651, 2011; in the data active = potentiation above about 30%
D1 agonist – Allosteric Agonists of the Human D1 Dopamine Receptor: qHTS. HEK293 T-REx D1 cells, calcium flux, agonist mode. AID 504660, 2011. 360,000 compounds, 1% hits. D(1A) dopamine receptor (Homo sapiens), P21728. activation, % at 2 µM
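Inducible HEK293 T-REx D1 cells, force-coupled to calcium signalling, were plated at 4000 cells/well with tetracycline and held overnight at 30 C. After no-wash calcium dye loading, compound-evoked calcium rise over 180 s flagged agonists.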
TRHR agonist – qHTS for Small Molecule Agonists and Allosteric Enhancers of Human TRH Receptor: Primary Screen for Agonists. Thyrotropin-releasing hormone receptor (Homo sapiens), P34981. TRHR cells, calcium flux fluo-8, FDSS agonist mode. activation, % at 2 µM. 360,000 compounds, 0.18% hits. AID 493084, 2011
Target sequence (P34981 whole entry, looked up): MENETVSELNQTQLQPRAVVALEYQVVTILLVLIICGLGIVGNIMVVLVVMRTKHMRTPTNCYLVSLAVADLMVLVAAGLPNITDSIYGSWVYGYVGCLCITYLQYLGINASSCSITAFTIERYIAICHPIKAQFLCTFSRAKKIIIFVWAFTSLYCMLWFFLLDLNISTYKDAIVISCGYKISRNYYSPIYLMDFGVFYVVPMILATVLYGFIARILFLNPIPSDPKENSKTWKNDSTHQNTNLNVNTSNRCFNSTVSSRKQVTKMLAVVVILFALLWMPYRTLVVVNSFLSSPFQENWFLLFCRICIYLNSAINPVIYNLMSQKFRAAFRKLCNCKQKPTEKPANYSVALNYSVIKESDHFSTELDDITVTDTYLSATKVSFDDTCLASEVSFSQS
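Read-out: compound-evoked intracellular calcium rise in TRHR cells, fluo-8 dye, kinetic FDSS fluorescence at 1 s/cycle following a 10-cycle baseline. Cells cultured overnight before dye loading (30 min–1.5 h, RT).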
TRHR enhancer – qHTS for Small Molecule Agonists and Allosteric Enhancers of Human TRH Receptor: Primary Screen for Enhancers. TRHR cells, fluo-8 calcium fluorescence, EC20 TRH enhancement. 360,000 compounds, 0.66% hits. Thyrotropin-releasing hormone receptor (Homo sapiens), P34981. enhancement, % at 2 µM; in the data active = enhancement above about 30%
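TRHR-expressing cells loaded with fluo-8 calcium dye were read kinetically (ex 480/em 530) during compound addition, then stimulated with an EC20 of TRH (10 nM final). Enhancement of the Gq-mediated intracellular calcium response was scored.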
D1 antagonist – Antagonist of Human D 1 Dopamine Receptor: qHTS. D(1A) dopamine receptor (Homo sapiens), P21728. HEK293 TREx D1 cells, calcium flux, dopamine EC80; hits give low values. activity change, negative = inhibition, % at 10 µM. 360,000 compounds, 3.2% hits. AID 504652, 2011; in the data active = activity change below about -30%
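Compound effects on dopamine-evoked calcium signalling were measured in tetracycline-induced HEK293 Trex D1 cells. Dopamine at EC80 followed a 180 s compound pre-read, and fluorescence was tracked kinetically for 180 s more.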
Numbers stand for hits; 0 = inactive; - = no result given. In the library only some 4.6% were active in any assay of this set; here they are far more common. Rule as the data show it, unless noted: active = activation above about 30%; inactive = the rest.

SMILES	D1 potentiator	D1 agonist	TRHR agonist	TRHR enhancer	D1 antagonist
Cc1cc(N/N=C/c2ccc([N+](=O)[O-])o2)nc2ccccc12	0	48	0	0	0
Cc1cc(N2CCOCC2)nc2ccc(NC(=O)CCC(=O)N3CCN(c4ccccc4F)CC3)cc12	0	0	0	0	-43
CNC(=O)c1ccc(Nc2nnc(-c3ccc(C)c(S(=O)(=O)N4CCOCC4)c3)c3ccccc23)cc1	0	0	0	0	0
CCOc1ccccc1CNCc1ccc(F)cc1	0	0	0	0	-31.1
Cc1nc2c(c(C)nn2C(C)(C)C)c(C)c1CCC(=O)Nc1ccc(Br)cc1Br	0	0	0	0	0
O=C(c1cccc(C(F)(F)F)c1)N1CCCCCC1	0	0	0	0	-56.3
CC(=O)c1cc2c(ccc3ccccc32)oc1=O	0	0	0	0	0
O=C(CSc1nnc(CNc2ccccc2)o1)N1CCN(C(=O)c2ccco2)CC1	0	0	0	0	-38
CC(=O)Nc1ccc(C(=O)NC2CCSc3ccccc32)cc1 (stereo not given)	0	0	0	0	0
O=C(COc1cccc2c1CCN(Cc1ccccc1F)C2=O)N1CCOCC1	0	0	0	0	0
CCCCN(C)CCNC(=O)C1CCCN(S(=O)(=O)c2ccc3c(c2)oc(=O)n3C)C1 (stereo not given)	0	0	0	0	0
Cc1cc(-c2ccccc2)nc2cc(C(=O)Nc3cc(C(F)(F)F)ccc3Cl)nn12	0	0	0	0	0
O=C(C1CCN(S(=O)(=O)c2cccnc2)CC1)N1CCN(c2cccc(Cl)c2)CC1	0	0	0	0	-83.2
COc1cccc(N2CC(NC(=O)CCCc3ccccc3)CC2=O)c1 (stereo not given)	0	0	0	0	-
CCOc1cc(C(=O)NCCN2C(=O)S/C(=C\c3cccnc3)C2=O)cc(OCC)c1OCC	0	0	0	0	-48.9
Cc1ccc(NC(=O)OCCN2CCN(S(=O)(=O)c3ccc(C)cc3)CCC2=O)cc1	0	0	0	0	0
O=S(=O)(c1ccc(Br)cc1)N1CCN(S(=O)(=O)c2ccc3c(c2)OCCO3)CC1	0	0	0	0	0
CCOC(=O)COc1ccc(/C=C2/C(=O)NN(c3ccc(F)cc3)C2=O)cc1OC	0	0	0	38	0
Cn1cc(Br)c(C(=O)N/N=C/c2cccc(OC3CSC3)c2)n1	0	0	0	0	-30
CN(CCOc1ccccc1)S(=O)(=O)c1ccc2oc3ccccc3c2c1	0	40.4	0	0	-42.6
CCC(C)n1c(NC(=O)c2ccccc2)c(C#N)c2nc3ccccc3nc21 (stereo not given)	0	0	0	0	0
O=C(CSc1cn(CC(=O)N2CCCCC2)c2ccccc12)NCc1ccc(F)cc1	0	0	0	0	0
CC(=O)c1c(C)[nH]c(C(=O)Nc2nc(-c3ccc(-c4ccccc4)cc3)cs2)c1C	0	0	0	0	0
Cc1[nH]n(-c2ccccc2)c(=O)c1C=NC1CCCCCC1	0	0	0	0	0
O=C(Cc1cccc(C(F)(F)F)c1)Nc1cc(S(=O)(=O)N2CCOCC2)ccc1N1CCCC1	0	0	0	0	-43
SMILES	D1 potentiator	D1 agonist	TRHR agonist	TRHR enhancer	D1 antagonist
CCCCCC/C(=N\NS(C)(=O)=O)c1ccccc1	0	0	0	0	-67.5
CCN(CC)CCn1c(C)nc2ccccc21	0	0	0	0	0
COc1ccccc1-c1nc(S(=O)(=O)c2ccccc2)c(N2CCC(C)CC2)o1	0	0	0	0	0
CCCCN(C)c1nnc(NC(=O)Nc2cccc(C(C)=O)c2)s1	0	0	0	0	0
O=C(O)c1ccccc1N/N=C/c1c(Sc2nnnn2-c2ccccc2)nc2ccccn2c1=O	0	0	0	0	-43
COc1ccc(Nc2cc(C)nc(-n3nc(C)cc3C)n2)cc1Cl	0	0	0	0	-34
O=C(NNS(=O)(=O)c1ccccc1)Nc1ccc(F)cc1	0	0	0	0	-36
O=C(COC(=O)C1CCN(S(=O)(=O)c2cc([N+](=O)[O-])ccc2Cl)CC1)Nc1ncc(Cl)cc1Cl	0	0	0	0	-34
O=C(NCCSCc1ccccc1)C1CCN(S(=O)(=O)Cc2ccccc2)CC1	0	0	0	0	0
Cc1nn(-c2ccccc2)c(-n2cccc2)c1C(=O)N1CCN(c2ccccc2)CC1	0	0	0	0	0
COCc1cc(C)nc2sc3c(c12)NC(c1ccc(O)cc1)N(c1ccc(C)cc1)C3=O (stereo not given)	0	0	0	0	0
COc1cccc(/C=N\NC(=O)c2cc(OCC(F)(F)F)ccc2OCC(F)(F)F)c1	0	33	0	0	0
COc1cc(C(=O)N/N=C(\c2ccccc2)c2ccccn2)cc(OC)c1OC	0	0	0	0	0
Cc1ccc2onc(CC(=O)N3CCN(c4cc(Cl)ccc4C)CC3)c2c1	0	0	0	0	0
Cc1cccc(N2CCN(C(=O)c3ccc4nc[nH]c4c3)CC2)c1C	0	0	0	0	-46
O=C(COC(=O)C1CCN(c2ccc(C(F)(F)F)cn2)CC1)c1ccc(F)cc1	0	43	0	0	-35
CCOC(=O)C(Cc1cc(C(C)=O)ccc1OCC)C(=O)OCC	0	0	0	0	0
O=C(c1ccc2c(c1)N(Cc1ccccc1)C(=O)c1ccccc1S2(=O)=O)N1CCN(Cc2ccccc2)CC1	0	0	0	0	0
O=C(O)C1CCN(C(=O)c2csc(-c3ccc4c(c3)CCO4)n2)CC1	0	0	0	0	-34
COc1ccc(NC(=O)N2CCCCCC2)cc1	0	0	0	0	-36.8
COc1ccc(-n2nc(C(=O)N3CCN(c4ccccc4OC)CC3)c3c4ccccc4n(C)c3c2=O)cc1Cl	0	0	0	0	0
Cc1cc(C(C)(C)C)ccc1OCCCCN1CCCC1	0	0	0	0	0
CCOC(=O)c1[nH]c2c(c1Cc1ccccc1OC)C(=O)CC(c1ccc(OCC)cc1)C2 (stereo not given)	0	0	0	0	0
N#Cc1cc(-c2ccccc2)oc1NC(=O)c1ccco1	0	0	0	0	0
CCc1cc2c(=O)c(-c3nc4ccccc4n3C)coc2c(CN2CCCCC2C)c1O (stereo not given)	0	0	0	0	0
CCC(C(=O)Nc1cc(C)ccc1OC)n1nnc(C(=O)OC)c1C(=O)OC (stereo not given)	0	0	0	0	0
O=C(COc1cccc2c1CCN(Cc1ccccc1F)C2=O)N1CCCCC1	0	0	0	0	0
COc1ccc(-c2noc(CN(C(=O)c3cccs3)C(C)C)n2)cc1	0	37	0	0	0

High-throughput results from PubChem.
